PDI inh: inhibitors of human PDI, primary screen, biochemical, turbidity, single point, plate reader. PDI insulin aggregation turbidity, A650, 90 min. 350,000 compounds, 0.052% hits. Protein disulfide-isomerase (Homo sapiens), P07237. inhibition, % at 10 µM;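 active means mean inhibition across replicates of 30% or more, whatever share of single replicates reach that level; inconclusive means mean inhibition below 30% while every single replicate reaches 30%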
HDAC3 inh: HDAC3 deacetylase inhibitors, primary screen, biochemical, fluorescence, cell-free homogeneous; AID 2718, 2010; recombinant HDAC3, fluorogenic peptide/trypsin coupled; inhibition, % at 8.3 µM; 320,000 compounds, 0.15% hits; in the data active means inhibition above about 26%, passing the limit was not always enough; inconclusive means no clear call, values can overlap the other calls
Target sequence (O15379 whole entry, looked up): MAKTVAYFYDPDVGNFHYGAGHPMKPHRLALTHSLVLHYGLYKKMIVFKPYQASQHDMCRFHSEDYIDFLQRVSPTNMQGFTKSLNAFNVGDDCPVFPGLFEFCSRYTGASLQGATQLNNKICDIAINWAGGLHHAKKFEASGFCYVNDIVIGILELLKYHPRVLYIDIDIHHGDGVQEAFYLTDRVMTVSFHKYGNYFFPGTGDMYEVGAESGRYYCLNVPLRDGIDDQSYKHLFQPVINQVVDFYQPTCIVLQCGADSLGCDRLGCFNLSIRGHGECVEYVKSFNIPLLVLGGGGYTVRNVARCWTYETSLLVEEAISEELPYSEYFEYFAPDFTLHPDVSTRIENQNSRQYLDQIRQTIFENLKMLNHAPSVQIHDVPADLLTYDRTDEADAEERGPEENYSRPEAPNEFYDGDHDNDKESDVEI
ERp5 block: inhibitors of ERp5-driven insulin aggregation, primary screen, biochemical, turbidity, absorbance 650 nm, single point. Protein disulfide-isomerase A6 (Homo sapiens), Q15084. 90 min. inhibition, % at 9.99 µM. 350,000 compounds, 0.05% hits;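 active means mean replicate inhibition above about 25%, with every replicate also reaching it, limit read from the data, passing the limit was not always enough; inconclusive means only one of those two criteria met; inactive means neither criterion met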
SIRT5 block: SIRT5 desuccinylase inhibitors, primary screen, biochemical, fluorescence imaging, single point, set 5. NAD-dependent protein deacylase sirtuin-5, mitochondrial (Homo sapiens), Q9NXA8. Purified SirT5, succinyl-peptide AMC, trypsin-coupled fluorescence. inhibition, % at 15 µM. 330,000 compounds, 1.1% hits. AID 652115, 2013; in the data active means inhibition above about 15%; inconclusive means no clear call, values can overlap the other calls
ERAP1 inh: human ERAP1 aminopeptidase inhibitors, primary screen, biochemical, single point, plate reader; Endoplasmic reticulum aminopeptidase 1 (Homo sapiens), Q9NZ08; recombinant ERAP1, Leu-AMC fluorescence, 60 min; inhibition, % at 10.7 µM; 340,000 compounds, 0.15% hits; AID 652197, 2013;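 active means mean replicate inhibition of at least 30%, or all replicates individually reaching that 30% level; inactive means mean below 30% and not every replicate reaching it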
Large screens that a line does not name were inactive; ! = not confirmed by another sample. This is one part of a sample in which hits are shown more often than they occur.

COc1cccc(C(=O)N2[C@H](COCc3ccccc3)C=CS2(=O)=O)c1	none (no result: PDI inh, HDAC3 inh)
CCN(CC)C(=O)[C@H]1C[C@H](CC(=O)NC(C)(C)C)C(=O)N2CCc3c([nH]c4cc(CCC(=O)N(C)C)ccc34)[C@]12C	SIRT5 block 31 (no result: HDAC3 inh)
Cn1cnc(S(=O)(=O)N[C@H]2CC[C@@H](CC(=O)Nc3ccccc3)O[C@@H]2CO)c1	SIRT5 block 34 (no result: PDI inh, HDAC3 inh)
CCCCOc1ccc(C(=O)Nc2ccc(CN3CCOCC3)cc2)cc1	SIRT5 block 29
C[C@H]1CCCCO[C@H](CN(C)Cc2ccc(C(F)(F)F)cc2)[C@@H](C)CN([C@@H](C)CO)C(=O)c2cc(NS(=O)(=O)c3ccc(Cl)cc3)ccc2O1	SIRT5 block 19 (no result: PDI inh, HDAC3 inh)
O=C(c1cccc(F)c1)N1CCCCN2[C@H](C1)[C@H](c1ccc(-c3ccccc3)cc1)[C@@H]2CO	ERp5 block 28 (no result: PDI inh, HDAC3 inh)
CCN(CC)S(=O)(=O)c1ccc(NC(=S)NC(=O)C(C)C)cc1	none
COCCCNC(=O)/C(C#N)=C1\N=C(NC(=O)c2cccs2)c2ccccc21	ERAP1 inh 54
CCCCCCCCCCC[N+](C)(C)CC/C=C1/c2ccccc2Sc2ccc(Cl)cc21	HDAC3 inh 32 (no result: ERp5 block, SIRT5 block, ERAP1 inh)
C[C@H](CO)N1C[C@H](C)[C@@H](CN(C)C(=O)CN(C)C)Oc2cc(Br)ccc2S1(=O)=O	none (no result: PDI inh, HDAC3 inh)
C[C@@H]1CN([C@@H](C)CO)C(=O)c2cc(-c3cncnc3)cnc2O[C@H]1CN(C)C(=O)Cc1ccccc1	none (no result: PDI inh, HDAC3 inh)
COc1cccc(-c2ccc3c(c2)[C@H]2[C@H](CCN2C(=O)c2ccccc2F)[C@H](CO)N3C)c1	SIRT5 block 20 (no result: PDI inh, HDAC3 inh)
CCNCc1cc(Br)c(OCC(=O)Nc2ccccc2)c(OC)c1	none (no result: ERp5 block, SIRT5 block, ERAP1 inh)
CN(C)CCCNC(=O)C[C@@H]1C=C[C@@H](NS(=O)(=O)c2ccccc2)[C@H](CO)O1	none (no result: PDI inh, HDAC3 inh)
Cc1ccc(S(=O)(=O)Nc2ccc3c(c2)CC(=O)N([C@H](C)CO)C[C@H](C)[C@@H](CN(C)Cc2ccc(Oc4ccccc4)cc2)O3)cc1	none (no result: PDI inh, HDAC3 inh)
C[C@@H]1CCCCO[C@H](CN(C)S(=O)(=O)c2ccc(Cl)cc2)[C@@H](C)CN([C@H](C)CO)C(=O)c2cc(NC(=O)CCCCCC(=O)Nc3ccccc3N)ccc2O1	none (no result: PDI inh, HDAC3 inh)
CN(C[C@H]1[C@H](c2ccccc2)[C@@H](CO)N1C(=O)C1CCC1)C(=O)c1ccccn1	SIRT5 block 16 (no result: PDI inh, HDAC3 inh)
CC(C)NC(=O)Nc1ccc2c(c1)CC(=O)N([C@@H](C)CO)C[C@@H](C)[C@H](CN(C)Cc1ccc(Oc3ccccc3)cc1)O2	none (no result: PDI inh, HDAC3 inh)
CC(C)NC(=O)Nc1ccc2c(c1)CC(=O)N([C@H](C)CO)C[C@H](C)[C@H](CN(C)S(=O)(=O)c1ccc(F)cc1)O2	none (no result: PDI inh, HDAC3 inh)
O=C(C[C@H]1C[C@H]2c3cc(NC(=O)Nc4ccccc4F)ccc3O[C@H]2[C@H](CO)O1)NCc1ccncc1	none (no result: PDI inh, HDAC3 inh, SIRT5 block)
CC(C)Cc1nnc(NC(=O)Cc2ccc([N+](=O)[O-])cc2)s1	SIRT5 block 29
C[C@H](CO)N1C[C@H](C)[C@@H](CN(C)Cc2cccnc2)Oc2cc(C#CC3CCCCC3)ccc2S1(=O)=O	none (no result: PDI inh, HDAC3 inh)
Cc1cc(C)cc(N2C(=O)CC(Sc3nnnn3-c3ccccc3)C2=O)c1 (stereo not drawn)	none
CC(=O)N1[C@H](CO)[C@H](c2ccc(-c3ccncc3)cc2)[C@@H]1CNC(=O)CC1CC1	SIRT5 block 22 (no result: PDI inh, HDAC3 inh)
CN1C(=O)c2cc(NC(=O)C3CCOCC3)ccc2OC[C@H]2O[C@H](CC(=O)NCc3ccc4c(c3)OCO4)CC[C@@H]21	none (no result: PDI inh, HDAC3 inh)
CC(C)CC#Cc1ccc2c(c1)O[C@@H](CN(C)Cc1ccc3c(c1)OCO3)[C@@H](C)CN([C@@H](C)CO)S2(=O)=O	SIRT5 block 14 (no result: PDI inh, HDAC3 inh)
C/C=C/c1cccc(-c2nc(C(=O)NC3CCC3)cc3c2[C@@H](CCO)N(S(=O)C(C)(C)C)C3)c1 (stereo partly drawn)	SIRT5 block 22 (no result: PDI inh, HDAC3 inh)
COc1ccc(CN(C)C[C@H]2Oc3ccc(NC(=O)Nc4ccccc4)cc3CC(=O)N([C@H](C)CO)C[C@H]2C)cc1	none (no result: PDI inh, HDAC3 inh)
CN1C(=O)c2cc(NC(=O)C3CC3)ccc2OC[C@@H]2O[C@H](CC(=O)NC3CCC3)CC[C@@H]21	none (no result: PDI inh, HDAC3 inh)
COc1ccc(S(=O)(=O)Nc2ccc3c(c2)C(=O)N([C@@H](C)CO)C[C@H](C)[C@@H](CN(C)S(=O)(=O)c2ccc(F)cc2)OCCCC[C@@H](C)O3)cc1	none (no result: PDI inh, HDAC3 inh)
O=C(O)CCC(=O)Nc1ccc(-c2nc3ccc(C(=O)c4ccccc4)cc3[nH]2)cc1	SIRT5 block 34
CO[C@H]1CN(C)C(=O)c2ccc(NC(=O)Nc3ccccc3F)cc2OC[C@H](C)N(C)C[C@H]1C	none (no result: PDI inh, HDAC3 inh)
C[C@H](CO)N1C[C@H](C)[C@H](CN(C)S(=O)(=O)c2ccc(Cl)cc2)OCCCC[C@H](C)Oc2ccc(NC(=O)c3ccccc3)cc2C1=O	none (no result: PDI inh, HDAC3 inh)
CCOc1ccccc1-n1nnnc1SCC(=O)NC(=O)NCc1ccco1	none (no result: ERp5 block, SIRT5 block, ERAP1 inh)
CC(C)NC(=O)Nc1ccc2c(c1)C(=O)N([C@@H](C)CO)C[C@@H](C)[C@@H](CN(C)Cc1ccccc1)OCCCC[C@@H](C)O2	none (no result: PDI inh, HDAC3 inh)
NC(=O)C1CCCN(Cc2ccc3ccccc3c2)C1 (stereo not drawn)	none
O=C(/C=C/c1ccc(F)cc1)N1CCCN(C(=O)/C=C/c2ccc(F)cc2)CC1	none (no result: ERp5 block, SIRT5 block, ERAP1 inh)
Cn1c(SCc2cccc(F)c2)nnc1-c1ccncc1	SIRT5 block 15
Cn1c(SCc2ccccc2)nnc1-c1ccncc1	none
O=C(C[C@@H]1C[C@H]2c3cc(NC(=O)Nc4ccccc4F)ccc3O[C@H]2[C@H](CO)O1)NCC(F)(F)F	ERp5 block 84! (no result: HDAC3 inh)
Cc1nc2c(n1O)CCC/C2=N\O	none (no result: ERp5 block, SIRT5 block, ERAP1 inh)
CCN(CC)C(=O)CSc1nnc([C@H](Cc2c[nH]c3ccccc23)NC(=O)OC(C)(C)C)o1	PDI inh 56 (no result: ERp5 block, SIRT5 block, ERAP1 inh)
C[C@@H]1CN([C@@H](C)CO)C(=O)c2cc(NC(=O)Nc3ccccc3)ccc2O[C@@H]1CN(C)CC1CC1	none (no result: PDI inh, HDAC3 inh)
CN1C(=O)/C(=C/c2ccc(C(=O)Nc3ccc(O)cc3C(=O)O)cc2)SC1=S	SIRT5 block 28
CCN1C(=O)C2C(c3ccccc3F)NC(Cc3ccc(O)cc3)(C(=O)OC)C2C1=O (stereo not drawn)	PDI inh 52.7 (no result: ERp5 block, SIRT5 block, ERAP1 inh)
COc1c(C(CC(C)C)OC(C)=O)ccc2c1C(=O)OCc1cc(C)cc(O)c1O2 (stereo not drawn)	HDAC3 inh 33.9 (no result: PDI inh)
O=C(C1CCCC1)N1CC2(C1)[C@@H](c1ccccc1)[C@@H](CO)N2Cc1ccc(Cl)cc1	none (no result: PDI inh, HDAC3 inh)

From PubChem BioAssay
